Measurements as given in the supplement of paper PMC11001985.

Compound: C#CCNC(=O)CCSSCCC(=O)NCCc1ccc(C=O)c(C=O)c1
Experiment: lysine labeling ratio R10:1 (500 µM / 50 µM probe), SILAC-ABPP in living cells; higher = lower intrinsic lysine reactivity toward the probe, active = 2 or less
Settings: HeLa; probe concentrations 500 vs 50 µM
Outline: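 SILAC light and heavy living HeLa cells in PBS at room temperature were labelled with 50 µM or 500 µM of an alkyne-tagged, disulfide-linked lysine probe, with forward and reverse label swaps. Mixed lysates were clicked to biotin-azide, trypsin-digested, captured on neutravidin, DTT-released, alkylated and analysed by LC-MS/MS on a TIMS-TOF Pro. R is the filtered median high-probe/low-probe MS1 peptide ratio per lysine, then the median across forward and reverse replicates. Ratios are capped at 20.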

Sequence of UniProt Q9Y6N7 (Q9Y6N7 whole entry): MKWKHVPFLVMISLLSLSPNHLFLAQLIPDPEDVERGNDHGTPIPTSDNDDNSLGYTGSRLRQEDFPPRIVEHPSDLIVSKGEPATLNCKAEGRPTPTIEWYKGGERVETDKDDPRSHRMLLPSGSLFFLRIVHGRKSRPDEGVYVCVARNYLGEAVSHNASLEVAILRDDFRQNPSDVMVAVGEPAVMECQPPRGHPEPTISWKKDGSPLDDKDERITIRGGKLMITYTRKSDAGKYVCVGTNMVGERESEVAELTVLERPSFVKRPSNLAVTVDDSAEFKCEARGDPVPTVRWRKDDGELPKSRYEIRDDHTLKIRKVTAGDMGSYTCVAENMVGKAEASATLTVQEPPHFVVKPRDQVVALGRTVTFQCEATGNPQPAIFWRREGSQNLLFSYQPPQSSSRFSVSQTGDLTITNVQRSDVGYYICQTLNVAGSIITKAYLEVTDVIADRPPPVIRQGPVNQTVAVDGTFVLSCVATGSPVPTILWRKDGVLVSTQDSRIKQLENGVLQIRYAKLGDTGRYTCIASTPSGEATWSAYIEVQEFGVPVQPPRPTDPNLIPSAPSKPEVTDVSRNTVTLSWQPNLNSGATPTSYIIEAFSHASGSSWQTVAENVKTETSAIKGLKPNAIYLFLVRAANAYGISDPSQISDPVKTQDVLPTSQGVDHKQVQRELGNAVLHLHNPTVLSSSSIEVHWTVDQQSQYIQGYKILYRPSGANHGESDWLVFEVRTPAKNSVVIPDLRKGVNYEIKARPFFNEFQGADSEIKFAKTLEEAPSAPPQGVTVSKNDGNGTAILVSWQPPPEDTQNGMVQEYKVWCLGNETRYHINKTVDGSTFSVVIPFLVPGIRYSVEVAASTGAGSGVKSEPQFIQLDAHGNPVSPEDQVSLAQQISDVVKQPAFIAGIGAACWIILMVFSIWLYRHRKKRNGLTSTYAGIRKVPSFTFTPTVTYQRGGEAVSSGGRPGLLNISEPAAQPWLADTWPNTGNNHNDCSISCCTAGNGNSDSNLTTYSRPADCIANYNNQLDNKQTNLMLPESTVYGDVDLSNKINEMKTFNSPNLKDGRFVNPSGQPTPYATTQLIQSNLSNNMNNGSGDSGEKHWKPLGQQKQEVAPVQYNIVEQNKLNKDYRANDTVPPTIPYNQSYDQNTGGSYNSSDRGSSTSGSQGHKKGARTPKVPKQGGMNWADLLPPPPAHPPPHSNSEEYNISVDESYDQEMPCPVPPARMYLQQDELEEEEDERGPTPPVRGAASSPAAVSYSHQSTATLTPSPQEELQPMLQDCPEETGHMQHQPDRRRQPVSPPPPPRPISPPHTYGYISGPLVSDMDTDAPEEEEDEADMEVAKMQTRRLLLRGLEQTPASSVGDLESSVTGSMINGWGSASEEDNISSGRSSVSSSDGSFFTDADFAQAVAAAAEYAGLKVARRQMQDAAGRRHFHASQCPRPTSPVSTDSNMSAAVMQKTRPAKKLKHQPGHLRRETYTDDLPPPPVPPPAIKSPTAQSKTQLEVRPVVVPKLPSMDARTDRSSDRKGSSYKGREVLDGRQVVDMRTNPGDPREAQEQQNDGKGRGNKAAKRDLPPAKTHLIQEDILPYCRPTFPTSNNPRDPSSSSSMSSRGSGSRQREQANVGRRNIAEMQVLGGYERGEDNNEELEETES
Sequence of UniProt P11279 (P11279 whole entry): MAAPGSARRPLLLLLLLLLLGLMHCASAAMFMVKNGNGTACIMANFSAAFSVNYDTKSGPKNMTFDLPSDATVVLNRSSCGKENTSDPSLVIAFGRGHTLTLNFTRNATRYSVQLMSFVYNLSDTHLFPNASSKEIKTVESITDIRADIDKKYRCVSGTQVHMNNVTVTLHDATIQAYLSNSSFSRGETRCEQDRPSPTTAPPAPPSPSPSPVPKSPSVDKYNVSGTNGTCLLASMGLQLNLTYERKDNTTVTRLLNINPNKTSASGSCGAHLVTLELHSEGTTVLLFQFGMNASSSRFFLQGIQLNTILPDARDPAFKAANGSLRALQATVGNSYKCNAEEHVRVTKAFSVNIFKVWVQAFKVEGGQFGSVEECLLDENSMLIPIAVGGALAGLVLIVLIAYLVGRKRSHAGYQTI
Sequence of UniProt P61077 (P61077 whole entry): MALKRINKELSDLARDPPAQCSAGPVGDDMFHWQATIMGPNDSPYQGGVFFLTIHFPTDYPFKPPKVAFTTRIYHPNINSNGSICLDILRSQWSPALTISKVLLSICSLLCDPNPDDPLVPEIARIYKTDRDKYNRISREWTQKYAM
Sequence of UniProt O43854 (O43854 whole entry): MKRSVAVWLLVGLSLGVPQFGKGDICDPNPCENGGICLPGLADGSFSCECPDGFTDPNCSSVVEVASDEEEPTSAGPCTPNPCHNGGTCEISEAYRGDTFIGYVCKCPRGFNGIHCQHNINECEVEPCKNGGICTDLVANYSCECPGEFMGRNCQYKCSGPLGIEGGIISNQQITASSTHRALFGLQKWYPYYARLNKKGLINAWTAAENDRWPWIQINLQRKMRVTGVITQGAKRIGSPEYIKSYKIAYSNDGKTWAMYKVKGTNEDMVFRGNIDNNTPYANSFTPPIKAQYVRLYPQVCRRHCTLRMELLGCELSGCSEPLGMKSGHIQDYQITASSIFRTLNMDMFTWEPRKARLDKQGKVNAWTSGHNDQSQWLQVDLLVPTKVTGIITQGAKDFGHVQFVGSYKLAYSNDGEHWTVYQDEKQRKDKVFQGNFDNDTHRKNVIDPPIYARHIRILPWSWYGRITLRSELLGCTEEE
Sequence of UniProt P60660 (P60660 whole entry): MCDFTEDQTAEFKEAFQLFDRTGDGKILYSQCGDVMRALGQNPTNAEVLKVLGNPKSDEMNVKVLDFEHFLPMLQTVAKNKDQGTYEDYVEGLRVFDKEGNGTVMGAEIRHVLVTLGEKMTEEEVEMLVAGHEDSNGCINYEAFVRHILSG
Sequence of UniProt O95573 (O95573 whole entry): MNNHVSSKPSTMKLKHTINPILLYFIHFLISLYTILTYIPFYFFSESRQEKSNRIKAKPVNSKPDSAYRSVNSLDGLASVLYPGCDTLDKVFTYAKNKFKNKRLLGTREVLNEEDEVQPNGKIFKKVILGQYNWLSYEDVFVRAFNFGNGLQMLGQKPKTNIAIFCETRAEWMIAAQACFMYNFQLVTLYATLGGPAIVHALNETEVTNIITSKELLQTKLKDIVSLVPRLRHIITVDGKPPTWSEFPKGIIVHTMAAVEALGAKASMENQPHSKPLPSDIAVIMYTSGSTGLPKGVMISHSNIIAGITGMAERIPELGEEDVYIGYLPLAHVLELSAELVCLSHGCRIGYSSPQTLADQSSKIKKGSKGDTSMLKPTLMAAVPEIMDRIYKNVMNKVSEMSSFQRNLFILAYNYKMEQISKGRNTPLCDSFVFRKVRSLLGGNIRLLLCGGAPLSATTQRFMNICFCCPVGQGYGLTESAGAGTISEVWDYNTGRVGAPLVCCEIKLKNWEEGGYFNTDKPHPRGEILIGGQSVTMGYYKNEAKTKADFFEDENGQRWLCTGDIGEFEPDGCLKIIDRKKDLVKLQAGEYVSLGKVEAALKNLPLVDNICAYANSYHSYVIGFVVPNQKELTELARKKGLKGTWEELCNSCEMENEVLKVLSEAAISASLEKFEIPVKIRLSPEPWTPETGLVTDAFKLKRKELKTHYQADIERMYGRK
Sequence of UniProt Q8WUM4 (Q8WUM4 whole entry): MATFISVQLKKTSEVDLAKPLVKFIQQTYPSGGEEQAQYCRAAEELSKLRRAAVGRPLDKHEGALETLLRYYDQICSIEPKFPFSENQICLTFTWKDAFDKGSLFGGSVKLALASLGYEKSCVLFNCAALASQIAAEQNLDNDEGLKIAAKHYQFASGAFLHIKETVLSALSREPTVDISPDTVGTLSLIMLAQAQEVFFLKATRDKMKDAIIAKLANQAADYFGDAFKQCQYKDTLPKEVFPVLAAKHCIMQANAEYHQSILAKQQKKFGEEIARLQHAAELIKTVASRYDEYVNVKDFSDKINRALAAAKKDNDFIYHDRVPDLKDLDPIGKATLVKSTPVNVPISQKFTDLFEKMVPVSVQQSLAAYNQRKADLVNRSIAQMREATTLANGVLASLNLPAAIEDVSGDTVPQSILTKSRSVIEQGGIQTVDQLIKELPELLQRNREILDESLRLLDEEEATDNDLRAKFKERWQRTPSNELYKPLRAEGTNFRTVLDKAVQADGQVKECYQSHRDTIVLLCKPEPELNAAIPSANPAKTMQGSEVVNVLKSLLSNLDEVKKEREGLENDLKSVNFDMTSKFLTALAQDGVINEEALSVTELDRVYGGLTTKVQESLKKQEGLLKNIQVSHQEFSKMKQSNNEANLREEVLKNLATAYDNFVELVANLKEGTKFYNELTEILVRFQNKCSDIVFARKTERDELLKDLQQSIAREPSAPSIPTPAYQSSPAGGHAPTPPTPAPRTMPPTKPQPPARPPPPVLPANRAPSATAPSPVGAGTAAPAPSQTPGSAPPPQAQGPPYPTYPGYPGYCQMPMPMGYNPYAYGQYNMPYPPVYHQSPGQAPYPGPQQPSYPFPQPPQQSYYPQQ
Sequence of UniProt P07237 (P07237 whole entry, looked up): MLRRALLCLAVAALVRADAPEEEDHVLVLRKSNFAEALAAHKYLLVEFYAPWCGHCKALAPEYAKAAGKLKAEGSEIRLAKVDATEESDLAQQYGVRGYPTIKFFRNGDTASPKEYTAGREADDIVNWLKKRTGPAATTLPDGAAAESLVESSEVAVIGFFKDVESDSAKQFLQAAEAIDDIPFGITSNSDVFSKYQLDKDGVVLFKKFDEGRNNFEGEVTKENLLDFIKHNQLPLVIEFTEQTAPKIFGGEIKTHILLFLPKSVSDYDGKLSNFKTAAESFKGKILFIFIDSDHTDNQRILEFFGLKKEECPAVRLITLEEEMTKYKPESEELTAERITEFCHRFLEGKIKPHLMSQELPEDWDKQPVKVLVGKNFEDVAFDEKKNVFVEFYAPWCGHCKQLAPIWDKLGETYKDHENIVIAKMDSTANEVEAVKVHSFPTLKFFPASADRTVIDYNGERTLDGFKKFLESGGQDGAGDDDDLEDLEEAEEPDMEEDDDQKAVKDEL

Target	lysine labeling ratio R10:1
ATAD3B (lysine site: K104) (UniProt Q5T9A4)	0.547 (active)
LAMP1 (lysine site: K137) (UniProt P11279)	2.74 (inactive)
ROBO1 (lysine site: K490) (UniProt Q9Y6N7)	2.81 (inactive)
LAMP1 (lysine site: K337) (UniProt P11279)	6.57 (inactive)
DSTN (lysine site: K132) (UniProt P60981)	1.32 (active)
GBE1 (lysine site: K554) (UniProt Q04446)	0.937 (active)
ENG (lysine site: K402) (UniProt P17813)	2.25 (inactive)
UniProt P60660 (lysine site: K26)	1.69 (active)
P4HB (lysine site: K114) (UniProt P07237)	6.39 (inactive)
FRAS1 (lysine site: K263) (UniProt Q86XX4)	1.46 (active)
UniProt P62805 (lysine site: K78)	8.41 (inactive)
UniProt Q14964 (lysine site: K63)	2.17 (inactive)
UniProt P16144 (lysine site: K219)	4.33 (inactive)
UniProt P61077 (lysine site: K8)	3.43 (inactive)
UniProt P62854 (lysine site: K113)	7.15 (inactive)
DSG2 (lysine site: K562) (UniProt Q14126)	6.57 (inactive)
ROBO1 (lysine site: K733) (UniProt Q9Y6N7)	5.78 (inactive)
UniProt Q8WXI7 (lysine site: K13558)	5.1 (inactive)
ANPEP (lysine site: K205) (UniProt P15144)	2.56 (inactive)
ANXA3 (lysine site: K263) (UniProt P12429)	1.92 (active)

Target	lysine labeling ratio R10:1
LAMB1 (lysine site: K1579) (UniProt P07942)	2.82 (inactive)
PDCD6IP (lysine site: K285) (UniProt Q8WUM4)	15.7 (inactive)
CHCHD3 (lysine site: K89) (UniProt Q9NX63)	0.99 (active)
HSP90B1 (lysine site: K547) (UniProt P14625)	3.04 (inactive)
UniProt Q15149 (lysine site: K2903)	2.51 (inactive)
ALCAM (lysine site: K76) (UniProt Q13740)	6.62 (inactive)
HSPA8 (lysine site: K251) (UniProt P11142)	1.57 (active)
UniProt P62249 (lysine site: K130)	4.97 (inactive)
ACSL3 (lysine site: K397) (UniProt O95573)	3.08 (inactive)
CNP (lysine site: K101) (UniProt P09543)	2.62 (inactive)
DST (lysine site: K3977) (UniProt Q03001)	1.83 (active)
UniProt P62249 (lysine site: K73)	3.59 (inactive)
VASN (lysine site: K506) (UniProt Q6EMK4)	5.1 (inactive)
EDIL3 (lysine site: K157) (UniProt O43854)	3.03 (inactive)
ICAM1 (lysine site: K469) (UniProt P05362)	4.19 (inactive)
IGF2R (lysine site: K393) (UniProt P11717)	3.23 (inactive)
ITGAV (lysine site: K514) (UniProt P06756)	0.678 (active)
PTGES2 (lysine site: K233) (UniProt Q9H7Z7)	2.07 (inactive)
IARS (lysine site: K903) (UniProt P41252)	1.66 (active)
APOA4 (lysine site: K79) (UniProt P06727)	1.22 (active)
